Assay [1] addresses Casein kinase I isoform gamma-2 (Homo sapiens) (UniProt P78368). Conditions: at 1 µM.
The target of assay [2] is Casein kinase I isoform gamma-3 (Homo sapiens) (UniProt Q9Y6M4). Conditions: at 0.1 µM.
For assay [3] the target is unchanged. Conditions: at 1 µM.
Assay [4] concerns the target Cyclin-dependent kinase 1 (Homo sapiens) (UniProt P06493). The note with it: at 0.1 µM.
For assay [5] the target is unchanged. The note with it: at 1 µM.
Assay [6] deals with Cyclin-dependent kinase 2 (Homo sapiens) (UniProt P24941). Conditions: at 0.1 µM.
Assay [7] has the same target. Conditions: at 1 µM.
Assay [8] shares this target. The note with it: at 0.1 µM. This is another data set of the same source.
The target is the same in assay [9]. Conditions: at 1 µM. This is another data set of the same source.
For assay [10], the target named is T1, CDK3/Cyclin E (Homo sapiens) (UniProt P24864+Q00526). Conditions: at 0.1 µM.
Assay [11] has as its target T1, CDK3/Cyclin E (Homo sapiens). Conditions: at 1 µM.
The target in assay [12] is Cyclin-dependent kinase 4 (Homo sapiens) (UniProt P11802). Conditions: at 0.1 µM.
Assay [13] shares this target. Conditions: at 1 µM.
The target in assay [14] is Cyclin-dependent kinase 5 (Homo sapiens) (UniProt Q00535). Conditions: at 0.1 µM.
Assay [15] has the same target. The note with it: at 1 µM.
Assay [16] deals with Cyclin-dependent kinase 6 (Homo sapiens) (UniProt Q00534). Conditions: at 0.1 µM.
Assay [17] shares this target. The note with it: at 1 µM.
Assay [18] concerns the target Dual specificity protein kinase CLK2 (Homo sapiens) (UniProt P49760). Conditions: at 0.1 µM.
The target is the same in assay [19]. The note with it: at 1 µM.
Assay [20] deals with Dual specificity protein kinase CLK3 (Homo sapiens) (UniProt P49761). The note with it: at 0.1 µM.

The record followed here is ChEMBL document CHEMBL1961873, “Compounds: GSK PKIS; Assays: Nanosyn kinase panel” (2012).

Each structure is given as a SMILES string.

Cyclin-dependent kinase 6 (Homo sapiens), sequence (Q00534 whole entry): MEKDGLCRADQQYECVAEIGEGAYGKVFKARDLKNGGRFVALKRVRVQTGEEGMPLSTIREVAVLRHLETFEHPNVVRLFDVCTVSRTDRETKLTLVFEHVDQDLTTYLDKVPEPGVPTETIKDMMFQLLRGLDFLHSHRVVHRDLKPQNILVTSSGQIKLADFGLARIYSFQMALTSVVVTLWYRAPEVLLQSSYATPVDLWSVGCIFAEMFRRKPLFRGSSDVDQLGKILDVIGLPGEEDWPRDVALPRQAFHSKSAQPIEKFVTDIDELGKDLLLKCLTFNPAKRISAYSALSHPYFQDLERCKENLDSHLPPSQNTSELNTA
Cyclin-dependent kinase 1 (Homo sapiens), sequence (P06493 whole entry, looked up): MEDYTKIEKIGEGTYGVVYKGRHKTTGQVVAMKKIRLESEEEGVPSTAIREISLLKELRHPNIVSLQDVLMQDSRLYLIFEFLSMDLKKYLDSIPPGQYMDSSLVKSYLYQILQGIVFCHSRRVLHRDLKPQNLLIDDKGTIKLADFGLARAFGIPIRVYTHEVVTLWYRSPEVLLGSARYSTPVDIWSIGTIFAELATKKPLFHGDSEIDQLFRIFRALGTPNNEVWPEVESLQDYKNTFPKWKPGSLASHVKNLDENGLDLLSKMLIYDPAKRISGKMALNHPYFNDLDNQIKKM
Casein kinase I isoform gamma-3 (Homo sapiens), sequence (Q9Y6M4 whole entry, looked up, canonical isoform): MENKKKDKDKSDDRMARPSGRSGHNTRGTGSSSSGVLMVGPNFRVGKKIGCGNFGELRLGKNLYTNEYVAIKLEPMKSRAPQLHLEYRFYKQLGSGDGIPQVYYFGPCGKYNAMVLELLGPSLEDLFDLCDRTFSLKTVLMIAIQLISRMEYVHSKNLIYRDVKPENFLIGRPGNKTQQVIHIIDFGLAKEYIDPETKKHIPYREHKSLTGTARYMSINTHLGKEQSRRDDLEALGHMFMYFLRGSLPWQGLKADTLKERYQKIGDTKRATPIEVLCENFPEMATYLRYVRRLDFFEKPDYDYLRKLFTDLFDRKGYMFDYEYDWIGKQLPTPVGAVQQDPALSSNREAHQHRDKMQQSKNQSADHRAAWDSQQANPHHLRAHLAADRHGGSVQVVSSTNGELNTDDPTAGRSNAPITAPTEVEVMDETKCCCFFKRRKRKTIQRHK
T1 sequence (P24864 whole entry, looked up): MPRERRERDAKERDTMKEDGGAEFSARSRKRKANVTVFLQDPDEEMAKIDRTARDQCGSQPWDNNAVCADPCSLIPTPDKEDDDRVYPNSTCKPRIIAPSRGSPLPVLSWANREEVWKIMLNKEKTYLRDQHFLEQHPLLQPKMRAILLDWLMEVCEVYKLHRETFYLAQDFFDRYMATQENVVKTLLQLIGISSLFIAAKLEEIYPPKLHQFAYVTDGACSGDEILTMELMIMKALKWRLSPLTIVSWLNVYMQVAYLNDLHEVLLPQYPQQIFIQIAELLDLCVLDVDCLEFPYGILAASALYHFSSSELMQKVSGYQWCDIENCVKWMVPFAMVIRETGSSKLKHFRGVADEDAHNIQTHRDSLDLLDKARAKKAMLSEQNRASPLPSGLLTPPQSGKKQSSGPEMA
T1 sequence (Q00526 whole entry, looked up): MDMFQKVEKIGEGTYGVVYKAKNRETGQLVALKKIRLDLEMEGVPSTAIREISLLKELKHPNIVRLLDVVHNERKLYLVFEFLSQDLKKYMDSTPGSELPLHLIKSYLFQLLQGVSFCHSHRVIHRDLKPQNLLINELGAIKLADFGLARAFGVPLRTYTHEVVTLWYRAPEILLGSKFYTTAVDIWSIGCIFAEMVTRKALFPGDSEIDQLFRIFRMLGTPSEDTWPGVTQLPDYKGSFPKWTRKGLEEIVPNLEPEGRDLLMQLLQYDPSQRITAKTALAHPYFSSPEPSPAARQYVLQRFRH
Cyclin-dependent kinase 5 (Homo sapiens), sequence (Q00535 whole entry, looked up): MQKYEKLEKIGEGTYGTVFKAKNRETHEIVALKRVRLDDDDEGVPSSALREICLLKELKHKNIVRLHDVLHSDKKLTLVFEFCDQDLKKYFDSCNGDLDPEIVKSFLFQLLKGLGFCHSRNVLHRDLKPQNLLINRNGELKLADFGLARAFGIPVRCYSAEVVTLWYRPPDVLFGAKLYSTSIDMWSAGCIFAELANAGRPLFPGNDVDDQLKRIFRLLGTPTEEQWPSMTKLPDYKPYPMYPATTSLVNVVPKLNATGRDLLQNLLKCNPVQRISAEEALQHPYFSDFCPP
Cyclin-dependent kinase 4 (Homo sapiens), sequence (P11802 whole entry): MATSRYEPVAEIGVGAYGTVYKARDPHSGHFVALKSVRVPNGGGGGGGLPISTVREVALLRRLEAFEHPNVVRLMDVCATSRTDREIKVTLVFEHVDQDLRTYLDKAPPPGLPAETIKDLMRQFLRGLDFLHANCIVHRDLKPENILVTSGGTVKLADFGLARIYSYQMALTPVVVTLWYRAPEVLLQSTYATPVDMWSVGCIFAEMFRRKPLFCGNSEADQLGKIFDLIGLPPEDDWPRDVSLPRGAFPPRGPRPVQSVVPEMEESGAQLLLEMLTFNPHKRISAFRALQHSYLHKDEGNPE
Dual specificity protein kinase CLK3 (Homo sapiens), sequence (P49761 whole entry, looked up): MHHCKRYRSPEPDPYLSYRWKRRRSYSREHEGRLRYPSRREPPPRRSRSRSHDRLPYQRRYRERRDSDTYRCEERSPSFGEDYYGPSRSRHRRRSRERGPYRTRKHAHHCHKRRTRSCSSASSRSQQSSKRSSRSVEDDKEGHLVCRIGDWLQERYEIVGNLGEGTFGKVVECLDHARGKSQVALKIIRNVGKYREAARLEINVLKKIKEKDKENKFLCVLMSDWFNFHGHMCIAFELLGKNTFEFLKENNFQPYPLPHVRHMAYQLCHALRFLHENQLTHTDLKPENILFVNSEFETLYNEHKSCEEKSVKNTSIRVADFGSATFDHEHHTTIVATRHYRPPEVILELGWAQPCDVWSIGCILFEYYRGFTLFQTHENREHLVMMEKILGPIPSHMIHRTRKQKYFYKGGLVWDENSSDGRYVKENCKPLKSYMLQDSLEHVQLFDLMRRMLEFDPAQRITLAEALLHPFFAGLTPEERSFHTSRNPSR
Dual specificity protein kinase CLK2 (Homo sapiens), sequence (P49760 whole entry, looked up): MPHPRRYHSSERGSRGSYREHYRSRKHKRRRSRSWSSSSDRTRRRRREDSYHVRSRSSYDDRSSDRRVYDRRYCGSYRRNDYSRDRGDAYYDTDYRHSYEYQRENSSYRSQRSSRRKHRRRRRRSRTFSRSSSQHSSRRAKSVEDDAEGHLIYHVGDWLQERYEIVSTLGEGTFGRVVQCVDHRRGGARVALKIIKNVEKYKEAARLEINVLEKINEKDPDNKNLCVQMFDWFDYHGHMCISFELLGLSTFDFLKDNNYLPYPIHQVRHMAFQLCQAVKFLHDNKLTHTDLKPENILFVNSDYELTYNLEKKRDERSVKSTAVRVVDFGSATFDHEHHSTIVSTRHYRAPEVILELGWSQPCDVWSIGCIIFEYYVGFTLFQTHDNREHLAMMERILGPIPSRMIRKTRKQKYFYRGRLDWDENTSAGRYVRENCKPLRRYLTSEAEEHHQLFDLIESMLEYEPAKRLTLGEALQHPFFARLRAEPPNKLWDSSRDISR
Casein kinase I isoform gamma-2 (Homo sapiens), sequence (P78368 whole entry, looked up, canonical isoform): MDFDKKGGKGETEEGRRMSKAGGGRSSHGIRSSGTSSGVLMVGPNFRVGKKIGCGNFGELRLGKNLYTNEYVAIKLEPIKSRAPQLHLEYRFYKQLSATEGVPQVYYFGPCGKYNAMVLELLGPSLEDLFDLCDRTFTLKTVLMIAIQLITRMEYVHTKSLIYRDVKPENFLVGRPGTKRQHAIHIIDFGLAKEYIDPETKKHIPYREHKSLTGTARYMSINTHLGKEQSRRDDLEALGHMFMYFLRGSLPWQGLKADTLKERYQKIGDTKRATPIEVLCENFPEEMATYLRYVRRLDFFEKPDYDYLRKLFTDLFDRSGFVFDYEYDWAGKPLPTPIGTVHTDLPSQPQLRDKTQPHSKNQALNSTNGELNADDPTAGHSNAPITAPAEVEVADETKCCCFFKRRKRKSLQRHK

The inhibition is the change of the read-out against control, counted positive when it falls. `Cc1ccc(O)cc1Nc1ccnc2ccc(S(C)(=O)=O)cc12`: the inhibition in assay [1] is 6.1%; in assay [2] it was 3.71%; in assay [3], 9.28%; in [4] it was 1.72%; in [5], -1.86%; in assay [6], 2.82%. Moreover, the inhibition was 4.49% in assay [7]; 4.22% in [8]; 4.92% in assay [9]; 2.71% in assay [10]; -3.13% in assay [11]; 3.24% in [12]. The inhibition in assay [13] was 4.37%; in assay [14], 0.36%; in [15] it was 2.61%; in assay [16] it was -4.64%; in assay [17] it was 3.72%; in assay [18], 2.47%. Also, the inhibition in assay [19] amounted to 7.17%; in assay [20], 1.75%.
With `N#Cc1c(NC(=O)c2ccccc2F)sc2c1CCCC2`, the inhibition was -1.07% in [1]; -2.12% in [2]; -0.42% in assay [3]; 1.03% in [4]; 1.65% in assay [5]; -0.45% in [6]. For the same compound, the inhibition in assay [7] is 0.88%; in assay [8], -2.16%; in [9] it was -0.2%; in assay [10], -1.77%; in assay [11], -1.38%; in [12], -0.94%. Also, the inhibition in assay [13] is 1.2%; in assay [14] it was 0.27%; in assay [15] it was 1.58%; in assay [16], -4.39%; in [17], -2.09%; in [18] it was -1.95%. Also, the inhibition in assay [19] was -0.15%; in assay [20] it was -0.38%.
`NC(=O)c1cccc(Nc2nccc(Nc3cccc(F)c3)n2)c1`: the inhibition in assay [1] is 1.73%; in assay [2] it was 0.99%; in assay [3], 0.09%; in assay [4], 1.24%; in [5] it was 3.33%; in assay [6], 2.07%. In addition, the inhibition in assay [7] was 4.6%; in assay [8], 0.92%; in assay [9] it was 5.16%; in assay [10], 0.62%; in assay [11], 3.01%; in assay [12], 0.31%. Also, the inhibition in assay [13] is 2.2%; in assay [14], 0.58%; in [15], 3.99%; in [16] it was -1.89%; in assay [17] it was 0.33%; in [18], 0.31%. In addition, the inhibition in assay [19] is 5.73%; in assay [20] it was -0.43%.
As for `CCCN1CCCC(c2ccc(Nc3nc(Nc4cc(F)ccc4C(N)=O)c4cc[nH]c4n3)c(OC)c2)C1` (stereo not given), the inhibition in assay [1] stood at 78.6%; in assay [2] it was 44.3%; in assay [3], 83.5%; in [4], 0.12%; in assay [5] it was 2.76%; in assay [6], 2.13%. Moreover, the inhibition in [7] was determined as 10.8%; in assay [8], 3.57%; in assay [9] it was 8.67%; in assay [10] it was 4.8%; in assay [11], 0.01%; in assay [12], 3.53%. For the same compound, the inhibition in [13] was 12.1%; in assay [14] it was 0.43%; in [15], 5.92%; in assay [16] it was -2.09%; in [17], 8.41%; in assay [18], 67.3%. Moreover, the inhibition in assay [19] turned out to be 93.8%; in assay [20], 4.01%.
`CS(=O)(=O)Nc1cccc(-c2ccc3c(NC(=O)C4CC4)n[nH]c3c2)c1`: the inhibition in assay [1] came to 0.91%; in assay [2] it was 0.37%; in assay [3], 1.22%; in assay [4], 1.04%; in assay [5], 3.4%; in assay [6], 1.58%. The inhibition is 6.73% in assay [7]; 1.31% in assay [8]; 4.6% in [9]; 2.08% in assay [10]; 3.8% in [11]; 0.3% in assay [12]. For the same compound, the inhibition in [13] was 2.88%; in assay [14], 0.92%; in assay [15], 2.86%; in [16], -5.62%; in [17] it was 6.33%; in [18], 2.8%. Besides, the inhibition in [19] was 3.81%; in assay [20] it was -0.87%.
In the case of `COc1cc(Nc2nccc(-c3cnn4ncccc34)n2)cc(OC)c1`, the inhibition was 39.3% in assay [1]; 3.02% in [2]; 34.9% in assay [3]; 69.1% in assay [4]; 91.3% in assay [5]; 54.5% in [6]. Also, the inhibition was 110% in [7]; 63.6% in assay [8]; 90% in [9]; 34.6% in assay [10]; 74.3% in [11]; 44.9% in assay [12]. Further, the inhibition in assay [13] stood at 78.5%; in assay [14], 63%; in assay [15] it was 90.1%; in assay [16], 24.9%; in assay [17], 76.1%; in [18], 99.2%. For the same compound, the values for the inhibition in [19] and in assay [20] were 99.9% and 36.5%, respectively.
Turning to `COc1ccc2ncnc(Nc3ccc(OCc4ccccc4)cc3)c2c1`, the inhibition in [1] is 2.03%; in assay [2], -0.66%; in assay [3], 1.41%; in assay [4] it was 0.67%; in assay [5] it was 1.75%; in assay [6], 1.36%. Further, the inhibition is -4.84% in assay [7]; 0.4% in assay [8]; 1.13% in [9]; 1.69% in [10]; -1.97% in assay [11]; 0.76% in assay [12]. Further, the inhibition was 0.15% in [13]; 0.36% in [14]; 0.72% in [15]; -0.31% in [16]; 1.08% in assay [17]; 1.07% in assay [18]. Moreover, the inhibition in assay [19] worked out at 0.25%; in assay [20] it was 0.35%.
On to `COC(=O)c1cncc(/C=C/c2c(C)cc(O)cc2C)c1`, for which the inhibition in assay [1] was 3.31%; in [2], 2.67%; in assay [3], 3.39%; in assay [4], 0.78%; in [5] it was 3.13%; in assay [6] it was 2.61%. The inhibition in [7] is 4.42%; in assay [8], 3.33%; in assay [9], 5.75%; in assay [10], 1.45%; in [11] it was -1.29%; in [12] it was 2.45%. For the same compound, the inhibition in assay [13] is 3.9%; in assay [14], 1.02%; in [15], 3.28%; in [16] it was 4.33%; in [17], 4.14%; in [18] it was -0.85%. Further, the inhibition in assay [19] worked out at 2.84%; in assay [20] it was 2.11%.
Regarding `Cc1cc(Cl)cc2c1NC(=O)C2=NNc1ccc(S(N)(=O)=O)cc1`, the inhibition is 1.54% in [1]; -0.43% in [2]; 0.95% in [3]; 1.08% in assay [4]; 1.91% in assay [5]; 1.27% in assay [6]. The inhibition in assay [7] is 2.22%; in [8], 1.42%; in [9], 4.71%; in assay [10] it was 3.25%; in assay [11], -0.36%; in assay [12] it was 0.78%. In addition, the inhibition in assay [13] turned out to be 3.56%; in assay [14], 0.57%; in [15], 2.28%; in [16], 2.2%; in assay [17] it was 3.46%; in assay [18] it was 0.86%. Further, the figures for the inhibition in assay [19] and in [20] were 2.34% and 0.9%, respectively.
As to `C[C@@H](Oc1cc(-n2cnc3ccc(OC[C@@H](O)CO)cc32)sc1C(N)=O)c1ccccc1Cl`, the inhibition in [1] was -0.43%; in assay [2], -1.73%; in assay [3], 1.34%; in assay [4], 0.5%; in assay [5] it was 3.21%; in [6], 1.64%. The inhibition in [7] was 2.63%; in assay [8] it was -2.32%; in assay [9], 3.99%; in assay [10], 1.36%; in assay [11], 1.56%; in assay [12] it was -0.86%. Further, the inhibition was 0.89% in assay [13]; 0.29% in assay [14]; 1.88% in assay [15]; -1.79% in assay [16]; -0.4% in assay [17]; 1.72% in [18]. The inhibition in assay [19] was determined as 7.52%; in assay [20] it was 0.13%.
Regarding `Cc1ccc2c(-c3ccnc(Nc4cccc(C(F)(F)F)c4)n3)c(-c3ccccc3)nn2n1`, the inhibition in assay [1] came to 12%; in assay [2], 4.25%; in assay [3], 24.8%; in assay [4], 3.78%; in assay [5], 3.79%; in assay [6], 4.09%. In addition, the inhibition in assay [7] was 3.14%; in assay [8], 2.95%; in assay [9], 7.4%; in assay [10], -1.21%; in assay [11], -1.25%; in assay [12], 4.12%. Besides, the inhibition was 7.65% in [13]; 2.11% in assay [14]; 4.09% in assay [15]; -1.73% in assay [16]; 1.79% in assay [17]; -0.15% in [18]. Also, the inhibition in assay [19] is 2.76%; in assay [20] it was 0.65%.
Regarding `CS(=O)(=O)CCNCc1nc(-c2ccc3ncnc(Nc4ccc(OCc5cccc(C(F)(F)F)c5)cc4)c3c2)cs1`, the inhibition in assay [1] was 1.13%; in assay [2] it was 0.51%; in assay [3] it was -0.03%; in assay [4], 2.33%; in [5], 2.13%; in assay [6], 1.96%. Further, the inhibition was -0.45% in assay [7]; 1.42% in [8]; 0.41% in [9]; -1.59% in [10]; -0.52% in [11]; 4.15% in [12]. Besides, the inhibition in assay [13] is 3.83%; in [14], 0.46%; in assay [15], -0.01%; in assay [16], -2.37%; in assay [17] it was 3.31%; in assay [18] it was -2.75%. The inhibition worked out at 1.02% in assay [19] and 0.04% in [20].
Turning to `COc1cccc(-n2nc(C)c3c(N/N=C(\C)c4ccncc4)ncnc32)c1`, the inhibition in assay [1] is 0.28%; in [2], -0.15%; in assay [3], -0.59%; in assay [4], 0.65%; in [5], 2.77%; in assay [6], 1.78%. For the same compound, the inhibition in assay [7] was 7.56%; in assay [8], 1.09%; in [9] it was 2.33%; in [10], -0.92%; in [11] it was -0.83%; in assay [12], 0.53%. Also, the inhibition in assay [13] was 2.41%; in [14] it was 0.97%; in assay [15], 5.69%; in [16], -2.27%; in [17], 0.77%; in [18] it was -2.05%. The inhibition in assay [19] was 0.8%; in assay [20], -1.02%.
Take `N#Cc1cccc(Nc2nccc(-c3cnn4ncccc34)n2)c1`: the inhibition in assay [1] amounted to 41.4%; in assay [2], 8.75%; in [3] it was 43%; in [4], 83.8%; in [5], 89.2%; in [6], 89.8%. Further, the inhibition in assay [7] was 121%; in assay [8] it was 82.3%; in [9], 87.2%; in assay [10], 76.7%; in assay [11], 99.9%; in assay [12] it was 71%. In addition, the inhibition in [13] came to 83.7%; in assay [14] it was 80.3%; in assay [15], 87%; in assay [16], 61.9%; in assay [17], 84%; in assay [18], 98.9%. Further, the values for the inhibition in assay [19] and in assay [20] were 96.9% and 56.7%, respectively.
